Data as given in paper PMC7819943, “Rice protein-binding microarrays: a tool to detect cis-acting elements near promoter regions in rice”.
Whole data set: some 35,000 sequences, median “fluorescence intensity (a.u.)” near 10,000, cut for the highest 2% near 52,000. Many of the other results were omitted from the sample, so the highest values are more common in it than they were.

Each sequence was assayed against T1, OsWOX13 (Oryza sativa, UniProt Q5QMM3 1-267) (assay: protein-binding microarray (RPBM); PBS, 2% BSA, 51.3 ng/ul salmon testes DNA, 50 uM zinc acetate, 200 nM TF, 25 C, 1 h; high values mean tight binding). Conditions: protein: recombinant; tags: N-terminal polyhistidine and DsRed monomer fusion (pET32a); label: CyDye5-dUTP incorporated in the synthesized complementary strand; 3' TTTTT single-stranded linker to array surface; dsDNA, one strand shown.
T1 sequence: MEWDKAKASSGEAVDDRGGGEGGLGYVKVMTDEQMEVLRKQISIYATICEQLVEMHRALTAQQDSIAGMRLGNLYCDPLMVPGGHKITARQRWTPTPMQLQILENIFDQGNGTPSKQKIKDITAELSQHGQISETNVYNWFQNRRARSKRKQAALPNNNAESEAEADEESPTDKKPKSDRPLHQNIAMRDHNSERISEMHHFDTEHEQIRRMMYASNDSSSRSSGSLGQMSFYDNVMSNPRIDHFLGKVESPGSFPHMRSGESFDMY
Method in brief: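 An Axon 4000B scanner gave the binding signal as per-feature fluorescence intensity in arbitrary units. This followed washing of a custom Agilent array that had been incubated for 1 h at 25 °C with 200 nM protein in PBS, 2% BSA, salmon testes DNA and 50 µM zinc acetate. The proteins were transcription factors fused at the N-terminus to polyhistidine and DsRed, expressed in E. coli BL21-CodonPlus and purified on Ni–NTA.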

Row | Sequence | binding signal
1 | TTTTATAATGATACTTAATTAATCATGTGCTAATAATCACCGGAGTCACCTAGTGCAG | 9330 fluorescence intensity (a.u.)
2 | TAGATGATTGCACTAGATTTTGCTTTGTGTACTTATTGAACGGAGTCACCTAGTGCAG | 32900 fluorescence intensity (a.u.)
3 | AAATTTTGATTTTAAAACTTAATTGTAAAGTTGACTTTAACGGAGTCACCTAGTGCAG | 9040 fluorescence intensity (a.u.)
4 | AGATAGATTAATATATGATAAATCACTAATATCAAATTTACGGAGTCACCTAGTGCAG | 5780 fluorescence intensity (a.u.)
5 | CATTTGATTGTATTTCCATCTTATTCTTAATCTGTATAAGCGGAGTCACCTAGTGCAG | 32100 fluorescence intensity (a.u.)
6 | GGTATGATAAACTTGACTAATTATACCATTGGATCATTGTCGGAGTCACCTAGTGCAG | 11000 fluorescence intensity (a.u.)
7 | TTCATATAATTTATAAGGGACATAATGTAATCACCCTATACGGAGTCACCTAGTGCAG | 10300 fluorescence intensity (a.u.)
8 | TATAAATTTAGTCAAATTTAAAGCAGTTTGATTTTGACCACGGAGTCACCTAGTGCAG | 26800 fluorescence intensity (a.u.)
9 | TGAGTAATTGATAGTGACACGGCTATCCAACCAATCCAGGCGGAGTCACCTAGTGCAG | 65100 fluorescence intensity (a.u.)
10 | ATTTGATTTTCTGTCTTTTCTTCAACTCGATTTTGTTAAACGGAGTCACCTAGTGCAG | 8770 fluorescence intensity (a.u.)
11 | CTTTACAATTAATACATGTTCCACTTGTCTCTCTCACAGACGGAGTCACCTAGTGCAG | 4970 fluorescence intensity (a.u.)
12 | GATGATTGATGGGAATATAGAGATCCCATGTTTTCCAGCTCGGAGTCACCTAGTGCAG | 61000 fluorescence intensity (a.u.)
13 | TGGATTAAACTAATTTACTGATAAGGTGCGTACAAAATTGCGGAGTCACCTAGTGCAG | 9850 fluorescence intensity (a.u.)
14 | GTGCCATTAATTTTGACTACTACTTGTGTGTCCTATCAAACGGAGTCACCTAGTGCAG | 7280 fluorescence intensity (a.u.)
15 | TAGTGTAATTTAACACTTAATTAGCCACATTTGTTACACACGGAGTCACCTAGTGCAG | 61900 fluorescence intensity (a.u.)
16 | TGATGAGATTGATCCGATGATCTCCTCTTTAAATTTCTCGCGGAGTCACCTAGTGCAG | 19100 fluorescence intensity (a.u.)
17 | CCAATGATTGATCGATTTCTCTCCATACGCCGTGTGCCAACGGAGTCACCTAGTGCAG | 59700 fluorescence intensity (a.u.)
18 | CTAGATTGATCGAAATCCGTCAAGTTCATGAACCGTTAAGCGGAGTCACCTAGTGCAG | 54400 fluorescence intensity (a.u.)
19 | AAAATTACAGTCTTATTTAACTAAAATTACATATGTAAATCGGAGTCACCTAGTGCAG | 5170 fluorescence intensity (a.u.)
20 | AAAACAGTTTGATTAGCTTTCTGTCGAATCTGTCATGCATCGGAGTCACCTAGTGCAG | 16500 fluorescence intensity (a.u.)
21 | TAAGCTAATTTGACCGCTGAAAGTGATGGAAAGCAAGCAACGGAGTCACCTAGTGCAG | 4480 fluorescence intensity (a.u.)
22 | CACCAATTTGATTGTTTTATTATTTTAAATCTTCAGTACTCGGAGTCACCTAGTGCAG | 14200 fluorescence intensity (a.u.)

Row | Sequence | binding signal
23 | TGTGATGAATTGAGCGAACCAGCAGGGCTTCGCCGCTCCCCGGAGTCACCTAGTGCAG | 5470 fluorescence intensity (a.u.)
24 | CGGGTTTGATTTGATTTGATTTTGATTTTGATTTGCTTCTCGGAGTCACCTAGTGCAG | 53400 fluorescence intensity (a.u.)
25 | GGTAATATTTTGATTAAATTTGACTAAATTTTGTTTAAAACGGAGTCACCTAGTGCAG | 11800 fluorescence intensity (a.u.)
26 | TGTTTAAGTTTGTCCTAATTACCTGTCACATTTTCCGTGCCGGAGTCACCTAGTGCAG | 8460 fluorescence intensity (a.u.)
27 | TTCATGATATCAATTTATGAGCATCAAAAGATTACCATGCCGGAGTCACCTAGTGCAG | 6980 fluorescence intensity (a.u.)
28 | TCTAAATTAATCTTTAGTTCTTGACCGCAAAATATGAAGCCGGAGTCACCTAGTGCAG | 14800 fluorescence intensity (a.u.)
29 | CTCCACTAATCCTACCAATTAACGAGTCGTACTCAATAATCGGAGTCACCTAGTGCAG | 7550 fluorescence intensity (a.u.)
30 | AAAATAAATTTGACTGTGAATATACGTTAACTGGTCATAGCGGAGTCACCTAGTGCAG | 23100 fluorescence intensity (a.u.)
31 | AATTTCTTGTTCAATCATTTCATATATATATACATGTAGGCGGAGTCACCTAGTGCAG | 6120 fluorescence intensity (a.u.)
32 | TGGATGATTGGTGAGATAGGTGTTCCTTATAATTATAGGGCGGAGTCACCTAGTGCAG | 54800 fluorescence intensity (a.u.)
33 | AAGCTTCCTTTGATTGATCCGACTCCACCAAGAACACGATCGGAGTCACCTAGTGCAG | 22000 fluorescence intensity (a.u.)
34 | ATAACTAATAAATGATTGAATTAGATGAATAGGTAGTTTCCGGAGTCACCTAGTGCAG | 31000 fluorescence intensity (a.u.)
35 | TTGTATGAATGAGCTATTAGATTGGCTATAGATGAATTGGCGGAGTCACCTAGTGCAG | 8950 fluorescence intensity (a.u.)
36 | AAGAAGAATCTATCTATCTATCTATCTATCAATCTCTATACGGAGTCACCTAGTGCAG | 3320 fluorescence intensity (a.u.)
37 | ATATGATTAAACTCAAGTATAGTTGAGGGACGTAAATTGGCGGAGTCACCTAGTGCAG | 19700 fluorescence intensity (a.u.)
38 | CTGGATGATTGGATTGATTATGGACAGATTTAAATTTGCTCGGAGTCACCTAGTGCAG | 65500 fluorescence intensity (a.u.)
39 | ATTTAATAGTATTAAACGTAGATTACTGATAAAACCTATTCGGAGTCACCTAGTGCAG | 4260 fluorescence intensity (a.u.)
40 | ATAAAATTTTAAAATTTAAATTGTAGCCACAACTGATAAGCGGAGTCACCTAGTGCAG | 15500 fluorescence intensity (a.u.)
41 | ATATATATATATATATATATATATATATATATAAACCCAACGGAGTCACCTAGTGCAG | 24000 fluorescence intensity (a.u.)
42 | CCTTAATTAATTAATTAATTACGTGCTATTTATTTCTTGGCGGAGTCACCTAGTGCAG | 55300 fluorescence intensity (a.u.)
43 | TGGCACACTAATTAGGGAGAAAATCTCTATCTTGTGTTGTCGGAGTCACCTAGTGCAG | 9710 fluorescence intensity (a.u.)
